An excerpt weighted towards active compounds, which were near 3.2% of everything screened.
HEK293 cAMP ctrl – raises cAMP in parental HEK293 cells, TSHR agonist counter-screen; parental HEK293 CNG cAMP sensor, membrane potential fluorescence; Potency, µM (top dose mostly 57.1 µM), without a hit: at the highest dose activation, hits mostly activators; actives 2.5% (n = 73,000); further: potency means the concentration at half of the fitted maximal effect; % of control where 0% means no effect; nearly all actives have a fitted effect of over 55% in size
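Counterscreen for endogenous-receptor signalling: CNG-channel HEK 293 cells report cAMP rise by membrane depolarization. After 60 min dye equilibration with 100 uM RO 20-1724, compounds incubated 30 min before bottom-read fluorescence at 590 nm.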
BRCT inh red – inhibitors of human BRCA1 BRCT-phosphoprotein interaction (red fluorophore) | P38398 | BRCT-phosphopeptide binding, red fluorescence polarization | actives 0.03% (n = 75,000) | Potency, µM (titrated, usually from 76.9 µM), for the others: at the top dose activity change, negative = inhibition, actives largely listed as inhibitors; further: on the % scale 0 is the no-effect control and ±100 the full control effect
Target sequence (P38398 whole entry, looked up): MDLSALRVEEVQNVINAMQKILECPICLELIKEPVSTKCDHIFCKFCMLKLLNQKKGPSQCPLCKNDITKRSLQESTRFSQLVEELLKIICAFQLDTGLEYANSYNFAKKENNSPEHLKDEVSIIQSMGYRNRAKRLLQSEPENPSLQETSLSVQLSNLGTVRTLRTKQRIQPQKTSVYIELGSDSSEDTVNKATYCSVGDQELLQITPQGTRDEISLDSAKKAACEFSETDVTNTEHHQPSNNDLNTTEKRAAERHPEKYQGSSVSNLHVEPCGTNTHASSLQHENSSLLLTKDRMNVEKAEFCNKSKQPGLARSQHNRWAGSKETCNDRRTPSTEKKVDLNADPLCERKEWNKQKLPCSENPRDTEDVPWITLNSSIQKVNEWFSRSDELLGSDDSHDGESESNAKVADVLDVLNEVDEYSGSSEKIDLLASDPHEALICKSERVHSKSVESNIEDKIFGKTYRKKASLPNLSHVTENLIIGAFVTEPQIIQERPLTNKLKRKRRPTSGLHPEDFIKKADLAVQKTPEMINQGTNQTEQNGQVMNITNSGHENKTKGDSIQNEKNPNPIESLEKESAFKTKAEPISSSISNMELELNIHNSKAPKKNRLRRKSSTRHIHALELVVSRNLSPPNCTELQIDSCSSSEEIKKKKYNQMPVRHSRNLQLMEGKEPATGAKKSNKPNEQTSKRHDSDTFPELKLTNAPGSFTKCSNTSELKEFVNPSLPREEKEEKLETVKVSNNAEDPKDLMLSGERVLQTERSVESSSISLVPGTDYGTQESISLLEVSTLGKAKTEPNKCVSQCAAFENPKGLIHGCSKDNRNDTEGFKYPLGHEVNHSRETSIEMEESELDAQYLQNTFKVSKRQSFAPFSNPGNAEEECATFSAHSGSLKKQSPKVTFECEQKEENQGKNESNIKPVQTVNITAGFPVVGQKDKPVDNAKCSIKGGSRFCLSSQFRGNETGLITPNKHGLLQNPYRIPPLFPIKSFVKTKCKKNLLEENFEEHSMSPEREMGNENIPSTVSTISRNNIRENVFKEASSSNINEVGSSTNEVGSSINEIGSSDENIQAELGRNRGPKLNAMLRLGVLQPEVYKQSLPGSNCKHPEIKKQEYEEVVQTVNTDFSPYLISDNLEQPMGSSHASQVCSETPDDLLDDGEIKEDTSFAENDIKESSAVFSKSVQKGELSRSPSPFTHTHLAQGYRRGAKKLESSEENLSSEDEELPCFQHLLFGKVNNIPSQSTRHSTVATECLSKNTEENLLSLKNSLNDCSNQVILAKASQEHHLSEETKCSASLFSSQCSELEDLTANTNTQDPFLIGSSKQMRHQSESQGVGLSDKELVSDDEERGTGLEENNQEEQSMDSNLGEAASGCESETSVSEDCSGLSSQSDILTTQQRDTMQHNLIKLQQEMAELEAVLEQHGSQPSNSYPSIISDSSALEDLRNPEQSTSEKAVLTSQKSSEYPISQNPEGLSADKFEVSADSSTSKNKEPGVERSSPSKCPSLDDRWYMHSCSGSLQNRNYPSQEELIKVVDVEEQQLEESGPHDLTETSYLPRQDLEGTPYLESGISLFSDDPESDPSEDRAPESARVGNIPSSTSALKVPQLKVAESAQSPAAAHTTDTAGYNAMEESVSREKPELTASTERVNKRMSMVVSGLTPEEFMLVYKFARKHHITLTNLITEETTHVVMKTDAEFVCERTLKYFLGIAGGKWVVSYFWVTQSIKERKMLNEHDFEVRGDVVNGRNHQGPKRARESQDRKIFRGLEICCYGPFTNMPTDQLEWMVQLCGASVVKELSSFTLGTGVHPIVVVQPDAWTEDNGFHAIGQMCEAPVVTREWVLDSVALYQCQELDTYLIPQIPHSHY
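Rhodamine-labelled pBACH1 10-mer (100 nM) bound to BRCT domain (100 nM) at pH 7.3; compounds incubated 12 min room temperature, polarization read. Free peptide defines full inhibition; unlabelled decapeptide titrated as control.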
Pol III holo inh – inhibitors of bacterial DNA polymerase III holoenzyme; reconstituted DNA polymerase III holoenzyme replication, biochemical; Potency, µM (doses to about 57.1 µM), for the others: at the highest dose activity change, negative = inhibition; actives 0.25% (n = 71,000); AID 603; further: potency means the concentration at half of the fitted maximal effect; on the % scale 0 is the no-effect control and ±100 the full control effect
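Reconstituted *E. coli* holoenzyme (0.35 nM Pol III, 1 nM beta, 154 nM SSB, 2 nM primase) was preincubated with compound for 15 min at RT. Synthesis on 1.4 nM ssM13Gori ran 35 min, then was stopped with PicoGreen/EDTA and read as dsDNA fluorescence.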
BRCT inh green – blocks human BRCA1 BRCT binding to phosphopeptide, green readout; Potency, µM (highest dose often 76.9 µM), for inactives: at the highest dose activity change, negative = inhibition, usual class: inhibitors; actives 0.05% (n = 75,000); BRCA1 BRCT-phosphopeptide binding, green fluorescence polarization;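 further: potency means the concentration at half of the fitted maximal effect; plate controls were peptide without protein for full effect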
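Fluorescence polarization: His-tagged BRCT (~35 kDa BRCA1 C-terminus, 250 nM) bound to 100 nM fluorescein-labeled phosphorylated 10-aa BACH1 peptide, pH 7.3 phosphate buffer with DTT and Tween 20. Compounds incubated 12 min at room temperature; inhibition read as lowered polarization.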
TsaE inh – displaces an ADP probe from E. coli YjeE (TsaE); actives 0.05% (n = 71,000); purified YjeE enzyme, qHTS inhibition assay; P0AF67; Potency, µM
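Fluorescence polarization of a BODIPY Texas Red–ADP probe (2 uM) bound to purified YjeE (10 uM) was read after 15 min room-temperature incubation with compounds. Loss of polarization marks inhibitors; ADP serves as titrated control.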
TSHR agonist – TSH receptor (human) agonism; P16473; HEK293-CNG-TSHR cells (CNG channel as cAMP sensor), membrane potential dye, cAMP; Potency, µM (highest dose often 57.1 µM), for inactives: at the highest dose activation, usual class: activators; actives 0.48% (n = 73,000); AID 926; active means well fitted activation curve with a large enough effect in the main read-out, with a control signal flat, not every such curve was filed as active; inconclusive means small, poorly fitted or top-dose-only effect, or a change in a side signal; inactive means no such curve, though single readings can be large or run the other way; % of control where 0% means no effect;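 further: the control signal comes from parental cells without the receptor; potency means the concentration at half of the fitted maximal effect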
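HEK 293 cells stably expressing TSHR and a modified CNG channel, with CNG-only parental cells as counterscreen, were preloaded 60 min at room temperature with membrane potential dye containing 100 uM RO 20-1724. Compound exposure was 30 min, and depolarization was read as fluorescence at 590 nm.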
Numbers without * were called inactive; i = inactive; ? = inconclusive; . = no result shown; [ ] = another dose, or the depositor's remark. Unless noted, the call rests on the fitted dose curve; in most records, active means well fitted curve in the direction sought with a large enough effect; inconclusive means small, poorly fitted or top-dose-only effect, or another doubt; inactive means no such curve, though single readings can be large; an effect the other way counts as inactive or inconclusive.

SMILES	HEK293 cAMP ctrl	BRCT inh red	Pol III holo inh	BRCT inh green	TsaE inh	TSHR agonist
Cc1cc2c(c(=O)n1C1CC1)C(c1cccc(Cl)c1)C(C#N)=C(N)O2 (configuration not stated)	3.2µM*	-1%	-9%	-1%	i	?
Cc1ccc2nc(N/N=C\c3cccc(C)n3)cc(C)c2c1	19%[11.4 µM]	0%[15.4 µM]	-14%[11.4 µM]	3%[15.4 µM]	i	10%[11.4 µM]
Cc1occc1C(=O)N1CCN(C(c2ccccc2)c2ccccc2)CC1	19%	0%	2%	1%	i	32µM*
O=C(CSc1nnc(C2CCCCC2)n1Cc1ccccc1)NCc1ccco1	13µM*	1%	-8%	-2%	i	?
COc1ccccc1-c1ccc2ncnc(NCc3cccnc3)c2c1	?	-3%	-19%	12%	i	?
COC(=O)[C@@]1(Cc2ccccc2)[C@H]2c3cc(C(=O)N4CCCC4)n(Cc4ccc(C(F)(F)F)nc4)c3C[C@H]2CN1C(=O)c1ccccc1	1.6µM*	1%	-8%	1%	i	?
O=C(CSc1nnc(COc2ccccc2)n1Cc1ccco1)c1ccc(F)cc1	16µM*	-2%	-9%	1%	i	?
O=C(CN1C(=O)COc2ccccc21)NCCCN1CCc2ccccc2C1	20%	0%	5%	-1%	i	4%
CCCCC[C@H](O)c1cccc(OCc2ccc3ccccc3n2)c1	20µM*	-2%	-7%	-4%	i	?
CN(C)S(=O)(=O)c1cc(C(=O)NCCCn2ccc3ccccc32)ccc1Cl	25µM*	0%	0%	-2%	i	?
O=C(COc1ccc2c(c1)CCC2)N1CCc2ccccc21	25µM*	1%	-1%	4%	i	?
CCOC(=O)c1sc(NC(=O)CSc2nnc(C)s2)c(C(=O)OCC)c1C	13µM*	0%	-4%	2%	i	?
Cc1ccc(-c2noc(CSc3nnnn3C3CCCCC3)n2)cc1	47%	0%	-7%	0%	i	25µM*
CC(=O)N1CCN(c2ccccc2NC(=O)c2cc(Br)ccc2Cl)CC1	32µM*	1%	-3%	-6%	i	?
Cc1sc2ncnc(N3CCCCC3C)c2c1C (configuration not stated)	25µM*	1%	-1%	-1%	i	?
Cc1nn2c(-n3ccnc3)c3c(nc2c1-c1ccccc1)CCC3	8%	0%	0%	-1%	i	0%
COCCn1c(SCC(=O)c2ccc(CNC(C)=O)o2)nc2ccccc2c1=O	?	-1%	-5%	0%	i	?
CCOc1ccc(CCNC(=O)Cn2c(-c3nonc3N)nc3ccccc32)cc1OCC	?	0%	2%	3%	i	?
CO/N=C(\C)CCN1CCCc2nc(C)c(C)cc21	12%[11.4 µM]	-2%[15.4 µM]	.	0%[15.4 µM]	.	3%[11.4 µM]
O=C(NCCCN1CCCC1)C1CCN(C(=O)c2cc3sccc3n2Cc2ccc(F)cc2)CC1	5%	1%	1%	4%	i	3%
O=C(NCCc1ccc2c(c1)OCO2)C1CCN(S(=O)(=O)c2ccc(Cl)cc2)CC1	13µM*	1%	-9%	0%	i	?
CCCC[C@@H]1CN2[C@H](c3ccc(Br)cc3)[C@H](C)CC[C@H]2C(=O)O1	?	1%[15.4 µM]	.	-2%[15.4 µM]	.	?
CCOc1ccccc1NC(=O)C1CCCN(S(=O)(=O)c2c(C)[nH]c(=O)[nH]c2=O)C1 (configuration not stated)	13%	-1%	-4%	0%	i	1%[11.4 µM]
Cc1sc2ncnc(-n3cnc4ccccc43)c2c1C	-5%	0%	-5%	-1%	i	-3%
CCOc1ccc(S(=O)(=O)n2c(C)nc3ccccc32)cc1	13%	2%	-2%	-2%	i	9%
SMILES	HEK293 cAMP ctrl	BRCT inh red	Pol III holo inh	BRCT inh green	TsaE inh	TSHR agonist
COCCn1c(SCC(=O)N2CCC(C)CC2)nc2ccccc2c1=O	20µM*	0%	-3%	0%	i	?
COc1ccc2[nH]cc(CCNc3ncnc4ccc(-c5ccc6c(c5)OCO6)cc34)c2c1	-11%	-1%	0%	1%	i	-10%
CCCC[C@@H]1C[C@H]1C(NC(=O)c1ccccc1)c1ccc(C(=O)OC)cc1 (some centres not stated)	16µM*	-1%	1%	-3%	i	?
Cc1nc(N2CCN(C(=O)c3ccco3)CC2)c2c3c(sc2n1)CCC3	29%	-2%	-2%	-1%	i	.
Cc1onc(-c2ccccc2)c1C(=O)Nc1sc2c(c1C#N)CCC2	-1%	1%	.	5%	.	29%
Cc1cc(C)nc(-n2nc(C)cc2NC(=O)CN2CCc3ccccc3C2)n1	25µM*	0%	2%	1%	i	?
CCCCn1c(SCc2ccc(Cl)cc2)nc2c1c(=O)[nH]c(=O)n2C	?	-1%	-2%	2%	i	?
COc1ccc(OC)c(N2C(=O)[C@@H]3C(c4ccccc4Cl)=NO[C@@H]3C2=O)c1	1%	-3%	32µM*	-3%	i	.
O=C(COC(=O)c1ccccc1F)c1ccc(-n2nncc2-c2ccco2)cc1	25µM*	2%	-1%	4%	i	?
CCOC(=O)c1c(C)[nH]c(NC(=O)Nc2c(C)n(C)n(-c3ccccc3)c2=O)c1C	5%	1%	-8%	-1%	i	-7%
Cc1cccc2cc(C#N)c(NCCNC(=O)NC3CCCCC3)nc12	20µM*	-3%	3%	0%	i	?
O=C(COc1ccccc1)Nc1ccccc1N1CCN(c2ccc(F)cc2)CC1	7.9µM*	-2%	8%	-2%	i	?
Cc1cc(C(=O)CSc2nc3ccccc3o2)c(C)n1C1CC1	16µM*	-1%	-2%	-1%	i	?
CN1CCN(c2ccccc2NC(=O)c2cc(Br)ccc2Cl)CC1	-1%	1%	-8%	-1%	i	11%
COc1ccc(C(=O)N2CCC3(CC2)CN(c2ncccn2)C3)cc1	4%	-1%	-7%	-1%	i	-1%
C=CCOc1c(Cl)cc(/C=N/O)cc1OC	9%[11.4 µM]	0%	-5%[11.4 µM]	-1%	i	7%[11.4 µM]

Assay outcomes as filed in PubChem BioAssay.
